Screening data deposited in PubChem BioAssay by National Center for Advancing Translational Sciences (NCATS).
The list is not random: actives were taken first. Their share in the collection is about 11%.
HP1b binding inh = inhibitors of HP1-beta chromodomain binding to methylated histone tails; P83916; Potency, µM (doses to about 114 µM), without a hit: top-dose activity change, negative = inhibition, usual class: inhibitors; AlphaScreen HP1-beta / biotin-H3K9me3 peptide binding; actives 0.56% (n = 390,000); note: nearly all actives have a fitted effect of over 70% in size
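AlphaScreen: HP1-beta (50 nM) preformed 30 min with biotin-H3(1-18)K9me3 peptide (50 nM) in PBS pH 7.4, 0.01% Tween-20. Compound added for 30 min at RT, then streptavidin donor/nickel chelate acceptor beads (10 ug/mL) for 30 min.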
G9a block = G9a (human) methyltransferase inhibition; Potency, µM (highest dose often 102 µM), for the others: at the top dose activity, negative = inhibition, usual class: inhibitors; actives 8.8% (n = 350,000); Q96KQ7; G9a H3K9 monomethylation, AlphaScreen, 2 h; AID 504332; note: % is set by controls: 0 for no effect and ±100 for the full control effect; nearly all actives have a fitted effect of over 75% in size
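Compounds were preincubated with 20 nM G9a for 15 min, after which biotinylated H3K9 peptide (500 nM) and SAM (20 uM) started a 2 h room-temperature reaction. Monomethylated product was quantified by antibody-based AlphaScreen chemiluminescence.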
PLK1 PBD inh = blocks phosphopeptide binding to human PLK1 polo-box domain; P53350; Plk1 PBD binding of FITC phosphopeptide, fluorescence polarization; Potency, µM, for inactives: max response, negative = inhibition, actives largely listed as inhibitors; actives 2.8% (n = 360,000); AID 720504; note: series mostly up to about 57 µM; % is set by controls: 0 for no effect and ±100 for the full control effect; nearly all actives have a fitted effect of over 65% in size
BAZ2B inh = blocks human BAZ2B. actives 4.4% (n = 360,000). Potency, µM (top dose mostly 114 µM), for inactives: at the highest dose activity change, negative = inhibition, usual class: inhibitors. AlphaScreen BAZ2B-H3K14Ac peptide displacement; note: % is set by controls: 0 for no effect and ±100 for the full control effect; nearly all actives have a fitted effect of over 60% in size
Target sequence (Q9UIF8 whole entry, looked up): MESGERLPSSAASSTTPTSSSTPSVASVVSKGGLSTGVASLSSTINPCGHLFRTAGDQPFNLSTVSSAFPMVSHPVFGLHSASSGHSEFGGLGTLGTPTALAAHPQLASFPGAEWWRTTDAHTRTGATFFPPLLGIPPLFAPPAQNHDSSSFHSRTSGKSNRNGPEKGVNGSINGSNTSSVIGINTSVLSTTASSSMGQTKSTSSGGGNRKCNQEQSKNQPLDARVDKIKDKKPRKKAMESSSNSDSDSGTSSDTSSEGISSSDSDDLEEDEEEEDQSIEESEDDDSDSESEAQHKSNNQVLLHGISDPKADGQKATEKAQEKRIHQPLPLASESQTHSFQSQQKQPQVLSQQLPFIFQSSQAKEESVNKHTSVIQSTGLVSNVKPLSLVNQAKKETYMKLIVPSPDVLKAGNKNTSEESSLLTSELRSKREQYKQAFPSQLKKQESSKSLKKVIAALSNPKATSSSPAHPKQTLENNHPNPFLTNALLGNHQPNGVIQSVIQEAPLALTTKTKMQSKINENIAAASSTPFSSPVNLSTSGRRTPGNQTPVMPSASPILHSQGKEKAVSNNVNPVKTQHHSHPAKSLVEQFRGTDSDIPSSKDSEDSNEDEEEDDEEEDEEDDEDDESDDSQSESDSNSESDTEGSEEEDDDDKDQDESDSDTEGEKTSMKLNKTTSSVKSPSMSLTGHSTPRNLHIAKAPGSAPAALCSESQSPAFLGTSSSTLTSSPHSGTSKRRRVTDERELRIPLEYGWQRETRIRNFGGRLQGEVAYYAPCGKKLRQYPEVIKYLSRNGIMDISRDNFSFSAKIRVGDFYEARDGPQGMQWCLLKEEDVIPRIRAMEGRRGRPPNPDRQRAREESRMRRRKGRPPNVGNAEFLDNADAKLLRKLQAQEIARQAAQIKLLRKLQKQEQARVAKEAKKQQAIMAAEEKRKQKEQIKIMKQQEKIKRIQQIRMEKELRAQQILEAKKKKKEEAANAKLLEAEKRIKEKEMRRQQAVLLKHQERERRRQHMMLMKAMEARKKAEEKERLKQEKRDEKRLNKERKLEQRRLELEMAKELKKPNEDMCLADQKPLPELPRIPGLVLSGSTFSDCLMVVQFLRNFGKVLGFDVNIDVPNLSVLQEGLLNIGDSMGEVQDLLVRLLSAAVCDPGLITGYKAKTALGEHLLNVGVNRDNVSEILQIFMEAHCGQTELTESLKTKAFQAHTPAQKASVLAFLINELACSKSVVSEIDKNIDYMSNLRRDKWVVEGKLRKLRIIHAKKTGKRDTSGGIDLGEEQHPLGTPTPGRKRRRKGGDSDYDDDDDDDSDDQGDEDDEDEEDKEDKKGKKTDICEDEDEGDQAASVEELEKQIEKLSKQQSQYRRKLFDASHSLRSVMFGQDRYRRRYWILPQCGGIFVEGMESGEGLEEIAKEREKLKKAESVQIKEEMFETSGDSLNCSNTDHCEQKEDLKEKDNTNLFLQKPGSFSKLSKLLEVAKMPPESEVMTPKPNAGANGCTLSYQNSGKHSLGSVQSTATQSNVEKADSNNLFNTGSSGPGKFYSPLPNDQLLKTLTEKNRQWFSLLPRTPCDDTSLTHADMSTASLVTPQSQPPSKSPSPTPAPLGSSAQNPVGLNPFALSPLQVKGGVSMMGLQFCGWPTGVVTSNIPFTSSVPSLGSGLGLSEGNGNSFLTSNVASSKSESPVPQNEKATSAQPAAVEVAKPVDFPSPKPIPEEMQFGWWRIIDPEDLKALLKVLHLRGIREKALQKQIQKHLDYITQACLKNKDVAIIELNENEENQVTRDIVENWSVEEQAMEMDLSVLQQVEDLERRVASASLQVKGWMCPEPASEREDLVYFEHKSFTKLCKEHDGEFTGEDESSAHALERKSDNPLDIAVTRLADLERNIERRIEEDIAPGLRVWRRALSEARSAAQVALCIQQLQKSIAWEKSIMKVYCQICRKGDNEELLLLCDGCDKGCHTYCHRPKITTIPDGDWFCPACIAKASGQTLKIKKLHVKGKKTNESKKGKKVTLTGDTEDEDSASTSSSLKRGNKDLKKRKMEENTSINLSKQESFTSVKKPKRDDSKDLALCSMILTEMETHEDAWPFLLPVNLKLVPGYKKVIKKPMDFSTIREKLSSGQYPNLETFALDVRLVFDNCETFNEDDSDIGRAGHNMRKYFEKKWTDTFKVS
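AlphaScreen displacement: compounds (up to 110uM) incubated 30 min at room temperature with a preformed 50 nM BAZ2B/50 nM biotinylated H3K14Ac peptide complex in PBS pH 7.4 with Tween-20. Donor and acceptor beads at 10 ug/mL final added, 20 min light-protected before reading.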
JMJD2A Tudor inh = JMJD2A Tudor domain (human) inhibition | Potency, µM (highest dose often 114 µM), for the others: at the top dose activity change, negative = inhibition, usual class: inhibitors | actives 4.4% (n = 390,000) | O75164 | AlphaScreen JMJD2A-Tudor / H3K4me3 peptide binding; note: % is set by controls: 0 for no effect and ±100 for the full control effect; nearly all actives have a fitted effect of over 50% in size
VDR inh = inhibitors of human vitamin D receptor. AID 504847. VDR-SRC2-3 peptide fluorescence polarization, 2 h. actives 0.93% (n = 400,000). Potency, µM, for inactives: max response, negative = inhibition, hits mostly inhibitors. P11473; note: % is set by controls: 0 for no effect and ±100 for the full control effect
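Inhibition of the VDR/SRC2-3 peptide interaction is quantified by fluorescence polarization. Compounds (23 nl, pintool) incubate with the reagents for 2 hours at ambient room temperature.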
Numbers without * were called inactive; ! = not confirmed by another sample; [ ] = another dose, or the depositor's remark. Calls come from the whole dose curve; as a rule, active = well fitted curve in the direction sought with a large enough effect; inconclusive = small, poorly fitted or top-dose-only effect, or another doubt; inactive = no such curve, though single readings can be large; an effect the other way counts as inactive or inconclusive. Potency is the fitted concentration of half-maximal effect.

Nc1ccc(S(=O)(=O)N2CCN(S(=O)(=O)c3ccc4c(c3)OCCO4)CC2)cc1 was read as JMJD2A Tudor inh -5.4%.
For CCN1C(=O)/C(=C\c2cccc(OC(=O)c3ccco3)c2)SC1=S the results were HP1b binding inh inconclusive, G9a block -8.6%, PLK1 PBD inh -16.7%, BAZ2B inh 0.8%, JMJD2A Tudor inh inconclusive and VDR inh -10.7%.
CCN(CC)c1ccc(NC(=O)CSc2nc3nc(C)cc(C)c3c(=O)[nH]2)cc1 was read as HP1b binding inh inconclusive, G9a block 39.8µM*, PLK1 PBD inh -4.4%, BAZ2B inh 44.7µM*, JMJD2A Tudor inh 44.7µM* and VDR inh -13.7%.
`CCn1c(CCNC(=O)c2cccs2)n[nH]c1=S` gave HP1b binding inh 33.8%, G9a block inconclusive, PLK1 PBD inh -6.7%, BAZ2B inh 23.9%, JMJD2A Tudor inh inconclusive and VDR inh 5.1%.
For CCOc1ccccc1NC(=S)Nn1cnnc1 the results were HP1b binding inh inconclusive, G9a block 1.78µM*, PLK1 PBD inh 2.38µM*, BAZ2B inh inconclusive, JMJD2A Tudor inh 50.1µM* and VDR inh 39.8µM*.
`COc1ccccc1NC(=O)C1=C(C)NC2=C(C(=O)CC(c3ccc(OC)c(OC)c3)C2)C1c1coc2ccccc2c1=O` (stereo not drawn) gave HP1b binding inh 23.7%, G9a block 44.7µM*, PLK1 PBD inh 2.3%, BAZ2B inh -34.3%, JMJD2A Tudor inh 3.5% and VDR inh -6.7%.
For Fc1ccc(-n2c(Cn3nnc4ccccc43)n[nH]c2=S)cc1 the results were HP1b binding inh 31.0%, PLK1 PBD inh -5.3%, BAZ2B inh inconclusive, JMJD2A Tudor inh 17.8µM* and VDR inh 7.8%.
Screening N#Cc1ccc(CN2CCC3(CC2)CCN(S(=O)(=O)c2ccccc2)CC3)cc1 returned G9a block 7.2%[12.7 µM] and VDR inh 6.4%.
`O=C(c1ccc(Cl)cc1)C(CN1CCCC1)c1ccccc1` (stereo not drawn) gave HP1b binding inh 54.9%, PLK1 PBD inh 0.0%, BAZ2B inh 79.3%, JMJD2A Tudor inh 30.2% and VDR inh 25.1µM*.
Screening COc1ccc(-n2c(=O)c3c4c(sc3n(Cc3ccccc3)c2=O)CN(C(C)=O)CC4)cc1OC returned HP1b binding inh 7.4%, G9a block -2.1%[59 µM], BAZ2B inh -0.4%, JMJD2A Tudor inh -29.5% and VDR inh -3.9%.
`Fc1ccc(CCNC(=S)Nc2ccc(F)c(Cl)c2)cc1` gave HP1b binding inh 51.4%, G9a block 37.4%, PLK1 PBD inh -5.0%, BAZ2B inh 9.0%, JMJD2A Tudor inh 11.4% and VDR inh -0.6%.
Screening COCCn1c(-c2ccc(OC)cc2)cnc1N returned HP1b binding inh -6.4%, G9a block inconclusive, PLK1 PBD inh inconclusive, BAZ2B inh inconclusive, JMJD2A Tudor inh inconclusive and VDR inh 21.8%.
`Cc1c(C(=O)OCCOc2ccccc2)[nH]c2c1C(=O)CC(c1ccccc1Cl)C2` (stereo not drawn) gave HP1b binding inh 32.0%, G9a block -2.5%[59 µM], BAZ2B inh -1.7%, JMJD2A Tudor inh -7.9% and VDR inh -19.0%.
Screening O=[N+]([O-])c1ccc(S(=O)(=O)Nc2nnc(C(F)(F)F)s2)cc1 returned HP1b binding inh 36.5%, G9a block 44.7µM*, PLK1 PBD inh -16.7%, BAZ2B inh -29.9%, JMJD2A Tudor inh -26.8% and VDR inh -5.1%.
Screening Cc1cccc(OCC(=O)Nc2ccc(C(=O)Nc3ccccc3C(=O)O)cc2)c1 returned PLK1 PBD inh -8.8%.
Screening CCOC(=O)c1c(-c2ccccc2)csc1NC(=O)C1CCCO1 (stereo not drawn) returned HP1b binding inh -25.7%, G9a block inconclusive, PLK1 PBD inh 23.8µM*, BAZ2B inh 1.4%, JMJD2A Tudor inh -14.0% and VDR inh -61.2%.
For CCc1ccc(NC(=O)C2CCN(S(=O)(=O)c3c(C)noc3/C=C/N(C)C)CC2)cc1 the results were HP1b binding inh 34.2%, G9a block 17.0%[0.0925 µM], PLK1 PBD inh -3.0%, BAZ2B inh -20.5%, JMJD2A Tudor inh -26.2% and VDR inh -4.0%.
Screening Cc1ccc([C@H]2C[C@@H](O)[C@H](n3cc(-c4ccc(F)cc4)nn3)CN2C(=O)C2CCCCC2)cc1 returned PLK1 PBD inh 1.0%.
For O=C(Cn1nc(C(=O)O)c2ccccc2c1=O)c1cc(F)ccc1F the results were HP1b binding inh -6.3%, G9a block 26.1%[59 µM], PLK1 PBD inh 16.8µM*, BAZ2B inh 24.8%, JMJD2A Tudor inh -22.1%[11.4 µM] and VDR inh inconclusive.
Screening [O-]/C(=C(\C(=S)Nc1cccc2ccccc12)[n+]1ccccc1)c1cccs1 returned HP1b binding inh inconclusive, G9a block 35.5µM*, PLK1 PBD inh -20.1%, BAZ2B inh inconclusive, JMJD2A Tudor inh 79.4µM* and VDR inh 2.4%.
`Cc1ccc(C(=O)N/C(=C/c2ccco2)C(=O)NCCCn2ccnc2)cc1` gave HP1b binding inh 5.3%, G9a block inconclusive, PLK1 PBD inh 5.0%, BAZ2B inh 31.6µM*, JMJD2A Tudor inh -7.3% and VDR inh -21.9%.
Screening CN(C)CC(=O)Nc1ccc(S(N)(=O)=O)cc1 returned HP1b binding inh -4.0%, G9a block 23.9%, PLK1 PBD inh -5.4%, BAZ2B inh -2.0%, JMJD2A Tudor inh 14.1µM* and VDR inh inconclusive.
For COC(=O)c1ccc(N2NC(=O)/C(=C/c3cc(OC)c(O)c(OC)c3)C2=O)cc1 the results were HP1b binding inh inconclusive, G9a block 2.82µM*, PLK1 PBD inh 19.3%, BAZ2B inh 44.7µM*, JMJD2A Tudor inh inconclusive and VDR inh inconclusive.
CC(C)C(=O)Nc1nc(-c2ccc([N+](=O)[O-])cc2)cs1 was read as HP1b binding inh 9.2%, G9a block 2.0%[59 µM], PLK1 PBD inh -8.4%, BAZ2B inh -16.7%, JMJD2A Tudor inh -19.4% and VDR inh -21.6%.
`CC1(c2ccc(Cl)cc2)CC(C)(C)N(C(=O)c2cccc(F)c2)c2ccccc21` (stereo not drawn) gave HP1b binding inh 68.6%, G9a block 19.9%[59 µM], BAZ2B inh -4.9%, JMJD2A Tudor inh -0.3% and VDR inh -9.5%.
For Oc1ccc(/C=C/c2cc(O)cc(O)c2)cc1 the results were HP1b binding inh 14.9%, G9a block 7.94µM*!, PLK1 PBD inh -8.7%, BAZ2B inh -26.8%, JMJD2A Tudor inh -27.3% and VDR inh -7.6%.
